# According to PubChem BioAssay (EPA / NIEHS):
# The source made the active and inactive calls. How the source made its calls: active means hit-call score of the fitted dose curve at least 0.9, where 1 is the maximum; inactive means score below 0.9.
# Key:
# [1] = molecular target: Transcription factor E2F1 (Homo sapiens) (UniProt Q01094); experiment: ATG_E2F_CIS: Attagene CIS-FACTORIAL HepG2 Assay for human E2F Transcription Factor 1 (AID 2282935); settings: HepG2 Attagene cis-reporter, E2F reporter RNA transcripts; actives raise or lower the signal
# Chain of Transcription factor E2F1 (Homo sapiens) (Q01094 whole entry, looked up): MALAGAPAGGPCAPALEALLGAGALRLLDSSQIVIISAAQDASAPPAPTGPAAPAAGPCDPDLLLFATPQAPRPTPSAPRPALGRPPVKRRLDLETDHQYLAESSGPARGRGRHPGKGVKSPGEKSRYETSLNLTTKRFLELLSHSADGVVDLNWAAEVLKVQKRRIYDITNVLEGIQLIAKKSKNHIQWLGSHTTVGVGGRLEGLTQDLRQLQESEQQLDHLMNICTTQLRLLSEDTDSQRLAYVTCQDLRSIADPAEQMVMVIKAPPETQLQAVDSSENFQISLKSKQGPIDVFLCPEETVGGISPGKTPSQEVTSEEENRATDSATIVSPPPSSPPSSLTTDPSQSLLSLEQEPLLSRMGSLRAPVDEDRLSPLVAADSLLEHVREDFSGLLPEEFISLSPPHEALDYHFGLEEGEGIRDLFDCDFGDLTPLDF
# Outline: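 HepG2 cells transiently transfected with multiplexed cis-element reporter units, dosed for 24 h. Reporter mRNA measured by RT-PCR, 6-FAM primer-extension labeling, HpaI digestion and capillary electrophoresis; bidirectional fit versus DMSO baseline.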
# [2] = ATG_E_Box_CIS: Attagene CIS-FACTORIAL HepG2 Assay for human Enhancer Box (E-box) (AID 2282936); settings: HepG2 E-box cis-reporter transcription, actives raise or lower the signal
# Outline: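 HepG2 cells transiently transfected with multiplexed cis-element reporter units sensing endogenous transcription factor activity; 24 h compound exposure. Reporter mRNA measured by RT-PCR, 6-FAM primer extension, HpaI digestion and capillary electrophoresis; bidirectional fit versus DMSO.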
# [3] = ATG_M_61_CIS: Attagene CIS-FACTORIAL HepG2 Assay for M61 Transcription Factor (Internal Marker) (AID 2282937); settings: HepG2 Attagene CIS-FACTORIAL M61 internal marker reporter; actives raise or lower the signal
# Outline: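 Background-control endpoint: HepG2 cells with cis-regulated reporter constructs, 24 h exposure, reporter mRNA detected via fluorescent primer extension and capillary electrophoresis; values from bidirectional fitting with DMSO baseline.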
# [4] = ATG_EGR_CIS: Attagene CIS-FACTORIAL HepG2 Assay for human Early Growth Response 1 (EGR1) (AID 2282938); settings: HepG2 Attagene CIS-FACTORIAL EGR reporter mRNA; actives raise or lower the signal
# Outline: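 Endpoint derived by bidirectional fitting versus DMSO vehicle. Method: cis-promoter reporter units transfected into HepG2, 24 h dosing, RNA isolation, RT-PCR with 6-FAM primer extension and HpaI digestion, then capillary electrophoresis fluorescence detection.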
# [5] = ATG_M_19_CIS: Attagene CIS-FACTORIAL HepG2 Assay for M19 Transcription Factor (Internal Marker) (AID 2282939); settings: HepG2 Attagene CIS-FACTORIAL M19 internal marker reporter; actives raise or lower the signal
# Outline: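 Readout: fluorescent reporter-transcript fragments by capillary electrophoresis after RT-PCR. Human HepG2 liver cells carried transfected MRTU constructs reporting endogenous transcription-factor activity; exposure 24 h. Gain or loss of signal fitted relative to DMSO.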
# [6] = ATG_Ets_CIS: Attagene CIS-FACTORIAL HepG2 Assay for human Erythroblast Transformation Specific (ETS) (AID 2282941); settings: HepG2 ETS cis-reporter transcription, actives raise or lower the signal
# Outline: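 Human HepG2 hepatoma cells were transiently transfected with promoter-driven reporter constructs and treated for 24 hours. Reporter transcripts were quantified by RT-PCR with fluorescent primer extension; bidirectional curve fitting used DMSO as reference.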
# [7] = molecular target: Hepatocyte nuclear factor 3-beta (Homo sapiens) (UniProt Q9Y261); experiment: ATG_FoxA2_CIS: Attagene CIS-FACTORIAL HepG2 Assay for human Forkhead box A2 (FOXA2) (AID 2282942); settings: HepG2 cis-reporter transcription factor activity, 24 h; actives raise or lower the signal
# Chain of Hepatocyte nuclear factor 3-beta (Homo sapiens) (Q9Y261 whole entry, looked up): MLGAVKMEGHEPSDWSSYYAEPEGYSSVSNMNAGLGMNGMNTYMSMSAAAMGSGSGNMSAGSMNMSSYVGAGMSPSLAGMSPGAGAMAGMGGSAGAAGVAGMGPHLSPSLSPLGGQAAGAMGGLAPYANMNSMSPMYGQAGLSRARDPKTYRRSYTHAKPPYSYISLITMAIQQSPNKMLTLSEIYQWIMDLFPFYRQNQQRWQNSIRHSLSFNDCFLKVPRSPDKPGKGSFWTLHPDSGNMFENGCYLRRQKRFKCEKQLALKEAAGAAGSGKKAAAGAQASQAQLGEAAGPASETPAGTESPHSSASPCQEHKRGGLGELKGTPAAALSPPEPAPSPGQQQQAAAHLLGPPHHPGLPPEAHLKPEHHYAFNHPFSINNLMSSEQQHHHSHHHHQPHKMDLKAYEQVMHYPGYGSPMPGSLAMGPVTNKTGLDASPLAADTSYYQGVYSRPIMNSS
# Outline: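 Measured: reporter mRNA induction or loss in HepG2 transiently carrying multiple cis-regulated reporter units, 24 h after dosing. Quantified by RT-PCR plus capillary electrophoresis, normalised to DMSO.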
# [8] = ATG_FoxO_CIS: Attagene CIS-FACTORIAL HepG2 Assay for human Forkhead box O (FoxO) (AID 2282943); settings: HepG2 Attagene cis-reporter, FoxO element, mRNA; actives raise or lower the signal
# Outline: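 HepG2 cells transiently transfected with cis-promoter-driven multiple reporter transcription units; 24 h after chemical dosing, reporter mRNA quantified by RT-PCR, fluorescent primer extension, HpaI digestion and capillary electrophoresis. Bidirectional fitting versus DMSO baseline.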
# [9] = ATG_GLI_CIS: Attagene CIS-FACTORIAL HepG2 Assay for human Zinc Finger Protein GLI1 (AID 2282945); settings: HepG2, Attagene cis-factorial reporter mRNA, GLI element; actives raise or lower the signal
# Outline: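 HepG2 cells transiently transfected with cis-promoter multiplexed reporter units report endogenous transcription factor activity. After 24 h chemical exposure, reporter mRNA was quantified by RT-PCR, 6-FAM labelling, HpaI digestion and capillary electrophoresis, with bidirectional fitting against DMSO.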
# [10] = ATG_GRE_CIS: Attagene CIS-FACTORIAL HepG2 Assay for human Glucocorticoid Response Elements (GRE) (AID 2282947); settings: HepG2 GRE cis-reporter, Attagene multiplex mRNA; actives raise or lower the signal
# Outline: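 HepG2 cells transiently transfected with multiple cis-promoter reporter units measure endogenous TF activity; 24 h compound exposure. Reporter mRNA quantified by RT-PCR, FAM labelling, HpaI digestion and capillary electrophoresis; bidirectional fit vs DMSO baseline.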
# [11] = ATG_ISRE_CIS: Attagene CIS-FACTORIAL HepG2 Assay for human Interferon Regulatory Factor 1 (IRF1) binding to an Interferon-Stimulated Response Element (ISRE) (AID 2282948); settings: HepG2 ISRE cis-reporter (Attagene), mRNA transcription readout; actives raise or lower the signal
# Outline: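 Cell-based cis-reporter assay; HepG2; 24 h exposure; reporter mRNA by RT-PCR plus capillary electrophoresis fluorescence; activity in either direction scored relative to DMSO.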
# [12] = ATG_M_32_CIS: Attagene CIS-FACTORIAL HepG2 Assay for M32 Transcription Factor (Internal Marker) (AID 2282949); settings: HepG2 Attagene cis-factorial M32 reporter, mRNA; actives raise or lower the signal;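 further: background control marker of the multiplexed CIS panel rather than a real target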
# Outline: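 Following 24 h chemical exposure of HepG2 cells transiently expressing cis-promoter reporter constructs, reporter transcript levels were determined by RT-PCR with fluorescent labelling and capillary electrophoresis, then fitted bidirectionally against DMSO.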
# [13] = ATG_M_06_CIS: Attagene CIS-FACTORIAL HepG2 Assay for M06 Transcription Factor (Internal Marker) (AID 2282950); settings: HepG2 Attagene CIS-FACTORIAL M06 internal marker reporter; actives raise or lower the signal
# Outline: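 Terse: HepG2, transient MRTU transfection (FuGene 6), 24 h dosing; total RNA, oligo(dT) RT, PCR, FAM label, HpaI cut, capillary electrophoresis; bidirectional fit vs DMSO baseline; background-control endpoint.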
# [14] = molecular target: Hypoxia-inducible factor 1-alpha (Homo sapiens) (UniProt Q16665); experiment: ATG_HIF1a_CIS: Attagene CIS-FACTORIAL HepG2 Assay for human Hypoxia Inducible Factor 1 (HIF1A) (AID 2282951); settings: HepG2 Attagene cis-factorial HIF1a reporter transcription; actives raise or lower the signal
# Chain of Hypoxia-inducible factor 1-alpha (Homo sapiens) (Q16665 whole entry, looked up): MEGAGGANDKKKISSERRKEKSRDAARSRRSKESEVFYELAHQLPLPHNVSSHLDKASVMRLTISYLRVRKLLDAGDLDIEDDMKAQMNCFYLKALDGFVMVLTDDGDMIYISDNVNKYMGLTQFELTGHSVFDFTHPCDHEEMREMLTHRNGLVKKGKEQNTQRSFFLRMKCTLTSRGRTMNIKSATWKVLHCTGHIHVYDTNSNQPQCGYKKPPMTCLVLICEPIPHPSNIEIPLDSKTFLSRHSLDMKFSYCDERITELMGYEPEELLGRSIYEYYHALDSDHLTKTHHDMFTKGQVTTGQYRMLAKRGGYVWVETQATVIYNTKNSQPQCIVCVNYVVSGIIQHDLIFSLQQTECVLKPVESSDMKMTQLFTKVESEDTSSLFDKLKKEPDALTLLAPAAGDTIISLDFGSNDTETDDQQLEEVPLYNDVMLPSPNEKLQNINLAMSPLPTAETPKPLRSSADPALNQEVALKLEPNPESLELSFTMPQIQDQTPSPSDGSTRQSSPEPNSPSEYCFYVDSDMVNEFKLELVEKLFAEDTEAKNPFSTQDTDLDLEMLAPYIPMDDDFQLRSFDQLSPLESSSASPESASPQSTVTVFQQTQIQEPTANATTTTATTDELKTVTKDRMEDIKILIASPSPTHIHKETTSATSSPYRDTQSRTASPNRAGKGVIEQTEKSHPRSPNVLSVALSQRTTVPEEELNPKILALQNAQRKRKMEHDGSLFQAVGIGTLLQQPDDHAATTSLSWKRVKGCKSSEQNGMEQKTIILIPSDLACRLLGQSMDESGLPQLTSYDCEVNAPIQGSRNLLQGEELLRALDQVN
# Outline: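 Dosed 24 h, transfected HepG2 cells yielded total RNA whose reporter transcripts were RT-PCR-amplified and sized by capillary electrophoresis using fluorescent labelling; DMSO defined baseline, with gain and loss of signal both fitted.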
# [15] = molecular target: Hepatocyte nuclear factor 6 (Homo sapiens) (UniProt Q9UBC0); experiment: ATG_HNF6_CIS: Attagene CIS-FACTORIAL HepG2 Assay for human Hepatocyte Nuclear Factor 6 (HNF6) (AID 2282952); settings: HepG2 Attagene cis-factorial HNF6 reporter transcription; actives raise or lower the signal
# Chain of Hepatocyte nuclear factor 6 (Homo sapiens) (Q9UBC0 whole entry, looked up, the tested form may be a part): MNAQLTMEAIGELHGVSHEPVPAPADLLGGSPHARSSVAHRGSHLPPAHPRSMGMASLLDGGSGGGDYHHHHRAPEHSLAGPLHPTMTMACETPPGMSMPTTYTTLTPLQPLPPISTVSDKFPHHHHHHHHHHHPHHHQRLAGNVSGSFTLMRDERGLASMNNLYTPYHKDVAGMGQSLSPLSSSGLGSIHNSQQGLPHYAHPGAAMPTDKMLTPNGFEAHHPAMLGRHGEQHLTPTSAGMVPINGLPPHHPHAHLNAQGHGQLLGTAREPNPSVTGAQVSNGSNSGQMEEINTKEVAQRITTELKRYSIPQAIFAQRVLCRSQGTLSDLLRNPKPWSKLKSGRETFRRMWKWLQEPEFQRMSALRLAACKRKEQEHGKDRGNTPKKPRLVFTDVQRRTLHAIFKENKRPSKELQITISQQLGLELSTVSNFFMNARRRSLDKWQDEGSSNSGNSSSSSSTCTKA
# Outline: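 Reporter mRNA induction or loss in HepG2 after 24 h exposure; transient cis-MRTU transfection; fragments quantified by capillary electrophoresis; bidirectional analysis, DMSO as negative control.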
# [16] = molecular target: Heat shock factor protein 1 (Homo sapiens) (UniProt Q00613); experiment: ATG_HSE_CIS: Attagene CIS-FACTORIAL HepG2 Assay for human Heat Shock Transcription Factor 1 (HSE) (AID 2282953); settings: HepG2 HSE cis-reporter, Attagene RNA transcription; actives raise or lower the signal
# Chain of Heat shock factor protein 1 (Homo sapiens) (Q00613 whole entry, looked up, the tested form may be a part): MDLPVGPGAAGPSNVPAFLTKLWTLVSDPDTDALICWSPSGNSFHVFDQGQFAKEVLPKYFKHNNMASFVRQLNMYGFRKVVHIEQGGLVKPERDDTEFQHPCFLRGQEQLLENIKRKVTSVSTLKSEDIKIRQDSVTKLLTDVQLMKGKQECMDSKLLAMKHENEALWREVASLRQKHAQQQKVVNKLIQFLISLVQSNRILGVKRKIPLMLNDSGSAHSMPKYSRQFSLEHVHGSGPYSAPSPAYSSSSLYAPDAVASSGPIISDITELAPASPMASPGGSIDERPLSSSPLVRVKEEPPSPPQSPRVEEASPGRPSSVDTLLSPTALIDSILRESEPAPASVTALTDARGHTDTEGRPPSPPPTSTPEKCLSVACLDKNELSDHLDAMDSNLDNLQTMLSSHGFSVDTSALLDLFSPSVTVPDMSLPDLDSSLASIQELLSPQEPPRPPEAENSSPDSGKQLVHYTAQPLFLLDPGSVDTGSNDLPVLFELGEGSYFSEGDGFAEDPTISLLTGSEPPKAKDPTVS
# Outline: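 Read-out: fluorescence of reporter-specific RT-PCR fragments separated by capillary electrophoresis. HepG2 carrying transfected cis-element reporter units; 24 h dosing; activity fitted in both directions relative to DMSO baseline.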
# [17] = ATG_MRE_CIS: Attagene CIS-FACTORIAL HepG2 Assay for human Metal Responsive Element (MRE) (AID 2282954); settings: HepG2 MRE cis-reporter transcription, Attagene multiplex; actives raise or lower the signal
# Outline: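 HepG2 cells transiently transfected with multiple cis-element reporter units measure endogenous MTF1-driven transcription. After 24 h compound exposure, reporter mRNA is quantified by RT-PCR with 6-FAM labelling, HpaI digestion and capillary electrophoresis; bidirectional fits versus DMSO.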
# [18] = ATG_ERE_CIS: Attagene CIS-FACTORIAL HepG2 Assay for Estrogen Response Element (ERE) (AID 2282940); settings: HepG2 ERE cis-reporter, Attagene RNA transcript; actives raise or lower the signal
# Outline: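 Readout: reporter mRNA induction by RT-PCR, FAM-labelled primer extension, HpaI digestion and capillary electrophoresis, 24 h after dosing transfected HepG2 cells. Endogenous transcription factors act on cis-element-regulated reporters. Gain or loss fitted against DMSO.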
# [19] = ATG_GATA_CIS: Attagene CIS-FACTORIAL HepG2 Assay for human GATA Binding Protein (AID 2282944); settings: HepG2 GATA cis-element reporter, Attagene multiplex mRNA; actives raise or lower the signal
# Outline: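 Read-out: fluorescent reporter mRNA fragments resolved by capillary electrophoresis after RT-PCR. Human liver HepG2 cells carried transiently transfected cis-regulated reporter constructs; chemicals incubated 24 h; gain or loss of signal fitted relative to DMSO.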
# [20] = molecular target: Bile acid receptor (Homo sapiens) (UniProt Q96RI1); experiment: ATG_IR1_CIS: Attagene CIS-FACTORIAL HepG2 Assay for human Nuclear Receptor Subfamily 1 Group H Member 4 (NR1H4), IR1 submotif (AID 2282946); settings: IR1 reporter transcription, actives raise or lower the signal
# Chain of Bile acid receptor (Homo sapiens) (Q96RI1 whole entry, looked up): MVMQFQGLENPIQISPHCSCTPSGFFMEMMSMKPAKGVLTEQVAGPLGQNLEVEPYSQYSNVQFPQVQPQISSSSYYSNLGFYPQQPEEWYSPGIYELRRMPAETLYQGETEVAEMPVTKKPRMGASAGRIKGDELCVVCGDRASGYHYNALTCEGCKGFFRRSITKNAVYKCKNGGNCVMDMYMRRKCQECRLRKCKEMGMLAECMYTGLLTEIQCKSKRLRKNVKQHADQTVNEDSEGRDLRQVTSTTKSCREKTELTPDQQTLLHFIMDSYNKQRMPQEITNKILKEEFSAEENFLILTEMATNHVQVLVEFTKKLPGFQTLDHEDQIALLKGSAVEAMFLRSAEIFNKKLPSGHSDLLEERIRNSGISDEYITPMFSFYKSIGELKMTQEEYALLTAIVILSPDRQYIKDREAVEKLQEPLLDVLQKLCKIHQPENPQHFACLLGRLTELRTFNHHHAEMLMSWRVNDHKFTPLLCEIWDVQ
# Outline: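 Transient MRTU transfection, HepG2; 24 h dosing; RNA → RT-PCR → 6-FAM primer extension → HpaI digest → capillary electrophoresis fluorescence. Gain/loss of signal fitted relative to DMSO.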
structure (smiles),measurement,setting,value
O=C(O)CS,outcome,[1],inactive
same,outcome,[2],inactive
same,outcome,[3],inactive
same,outcome,[4],inactive
same,outcome,[5],inactive
same,outcome,[6],inactive
same,outcome,[7],inactive
same,outcome,[8],inactive
same,outcome,[9],inactive
same,outcome,[10],inactive
same,outcome,[11],inactive
same,outcome,[12],inactive
same,outcome,[13],inactive
same,outcome,[14],inactive
same,outcome,[15],inactive
same,outcome,[16],inactive
same,outcome,[17],inactive
COc1ccc(OC)cc1,outcome,[1],inactive
same,outcome,[2],inactive
same,outcome,[3],inactive
same,outcome,[4],inactive
same,outcome,[18],inactive
same,outcome,[6],inactive
same,outcome,[7],inactive
same,outcome,[8],inactive
same,outcome,[19],inactive
same,outcome,[9],inactive
same,outcome,[10],inactive
same,outcome,[11],inactive
same,outcome,[12],inactive
same,outcome,[13],inactive
same,outcome,[14],inactive
same,outcome,[15],inactive
same,outcome,[16],inactive
same,outcome,[17],inactive
O=[N+]([O-])c1cc(N(CCO)CCO)ccc1NCCO,outcome,[1],inactive
same,outcome,[2],inactive
same,outcome,[3],inactive
same,outcome,[4],inactive
same,outcome,[18],inactive
same,outcome,[6],inactive
same,outcome,[7],inactive
same,outcome,[8],inactive
same,outcome,[19],inactive
same,outcome,[9],inactive
same,outcome,[11],inactive
same,outcome,[12],inactive
same,outcome,[15],inactive
same,outcome,[16],inactive
same,outcome,[17],inactive
[Na+],outcome,[1],inactive
same,outcome,[2],inactive
same,outcome,[3],inactive
same,outcome,[4],inactive
same,outcome,[5],inactive
same,outcome,[6],inactive
same,outcome,[7],inactive
same,outcome,[8],inactive
same,outcome,[9],inactive
same,outcome,[10],inactive
same,outcome,[11],inactive
same,outcome,[12],inactive
same,outcome,[13],inactive
same,outcome,[14],inactive
same,outcome,[15],inactive
same,outcome,[16],inactive
same,outcome,[17],inactive
CCCCCCCCCC(=O)OCC,outcome,[1],inactive
same,outcome,[2],inactive
same,outcome,[3],inactive
same,outcome,[4],inactive
same,outcome,[5],inactive
same,outcome,[6],inactive
same,outcome,[7],inactive
same,outcome,[8],inactive
same,outcome,[19],inactive
same,outcome,[9],inactive
same,outcome,[12],inactive
same,outcome,[13],inactive
same,outcome,[14],inactive
same,outcome,[15],inactive
same,outcome,[16],inactive
same,outcome,[17],inactive
CN(C)CCC=C1c2ccccc2CCc2ccccc21,outcome,[1],inactive
same,outcome,[2],inactive
same,outcome,[3],inactive
same,AC50,[4],41 µM (active)
same,outcome,[18],inactive
same,outcome,[6],inactive
same,outcome,[7],inactive
same,outcome,[8],inactive
same,outcome,[19],inactive
same,outcome,[9],inactive
same,outcome,[20],inactive
same,outcome,[10],inactive
same,outcome,[13],inactive
same,outcome,[15],inactive
same,outcome,[16],inactive
same,AC50,[17],43.2 µM (active)
